# Source: PubChem (National Center for Advancing Translational Sciences (NCATS))
# BCR signal inh – qHTS Assay to Find Inhibitors of Chronic Active B-Cell Receptor Signaling. Potency, µM (highest dose often 46.1 µM), for inactives: at the top dose activity change, negative = inhibition, usual class: inhibitors. ABC-DLBCL IkBa-CBG/CBR reporter, luminescence ratio, 4 h. 340,000 tested, 0.05% active; active = well fitted inhibition curve with a large enough effect in the signal ratio, with a control signal flat, not every such curve was filed as active; inconclusive = small, poorly fitted or top-dose-only effect, or effect the other way, or a change in a side signal; the % refers to the signal ratio;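 note: potency is the fitted concentration of half-maximal effect; plate controls were basal doxycycline-induced cells for no effect and cells given 10 µM MG132 for full effect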
#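 Concentration-response series (up to 46 uM) were applied to TMD8 dual-reporter cells for 4 h at 37C with doxycycline. Green/red ratio, after filter-overlap correction, defined %Activity; red signal alone was normalised to basal cells and zero luminescence.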
# MCF10A rerep – A quantitative high throughput screen for small molecules that induce DNA re-replication in MCF 10a normal breast cells. MCF 10A DNA re-replication, Hoechst nuclear intensity, 48 h. Potency, µM (doses to about 46.1 µM), without a hit: at the top dose activity, positive = re-replication, most hits filed as activators. 350,000 tested, 2.9% active; note: potency is the fitted concentration of half-maximal effect; % of control where 0% means no effect; nearly all actives have a fitted effect of over 50% in size
# SW480 rerep – A quantitative high throughput screen for small molecules that induce DNA re-replication in SW480 colon adenocarcinoma cells | AID 624297, 2012 | SW480 DNA re-replication, Hoechst DNA content imaging, 48 h | 340,000 tested, 1.8% active | Potency, µM (doses to about 46.1 µM), without a hit: at the top dose re-replication activation, actives largely listed as activators; note: potency is the fitted concentration of half-maximal effect; % of control where 0% means no effect; nearly all actives have a fitted effect of over 55% in size
#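 Image-based read-out: total Hoechst fluorescence of nuclei (405 nm excitation, 500-530 nm emission), with hits raising the fraction of high-intensity nuclei. SW480 colon cells incubated 48 hr with compounds at 37 C.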
# Giardia killer – Small Molecules that selectively kill Giardia lamblia: qHTS; Giardia lamblia trophozoite viability; 340,000 tested, 0.15% active; activity change, % at 7.66 µM, hits read low; in the data active = activity change below about -80%; inconclusive = between about -30% and that limit;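 note: parasites exposed to compound for two days anaerobically before the ATP read; % is set by controls: 0 for no effect and ±100 for the full control effect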
#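 Giardia trophozoites, 100 cells per well, were exposed to compounds for 48 hrs at 37 deg C under anaerobic conditions; viability was then read as ATP content by bioluminescence after 15-30 min at room temperature.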
# VP16 counter – VP16 counterscreen qHTS for inhibitors of ROR gamma transcriptional activity; Drosophila S2 Gal4-VP16 UAS-luciferase, luminescence, 20 h; Potency, µM (top dose mostly 53.6 µM), for the others: at the highest dose activity, negative = inhibition, most hits filed as inhibitors; 310,000 tested, 3.5% active; AID 2546, 2010;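 note: Gal4-VP16 expression switched on by copper sulfate through the metallothionein promoter; potency is the fitted concentration of half-maximal effect; % is set by controls: 0 for no effect and ±100 for the full control effect; nearly all actives have a fitted effect of over 50% in size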
# RORgamma inh – qHTS for inhibitors of ROR gamma transcriptional activity; Nuclear receptor ROR-gamma (Mus musculus), P51450; Drosophila S2 Gal4-RORgamma UAS-luciferase reporter, 20 h; 310,000 tested, 5.4% active; AID 2551, 2010; Potency, µM (top dose mostly 53.6 µM), without a hit: top-dose activity change, negative = inhibition, usual class: inhibitors; note: potency is the fitted concentration of half-maximal effect; % is set by controls: 0 for no effect and ±100 for the full control effect; nearly all actives have a fitted effect of over 60% in size
# Target sequence (P51450 whole entry, looked up, the tested form may be a part): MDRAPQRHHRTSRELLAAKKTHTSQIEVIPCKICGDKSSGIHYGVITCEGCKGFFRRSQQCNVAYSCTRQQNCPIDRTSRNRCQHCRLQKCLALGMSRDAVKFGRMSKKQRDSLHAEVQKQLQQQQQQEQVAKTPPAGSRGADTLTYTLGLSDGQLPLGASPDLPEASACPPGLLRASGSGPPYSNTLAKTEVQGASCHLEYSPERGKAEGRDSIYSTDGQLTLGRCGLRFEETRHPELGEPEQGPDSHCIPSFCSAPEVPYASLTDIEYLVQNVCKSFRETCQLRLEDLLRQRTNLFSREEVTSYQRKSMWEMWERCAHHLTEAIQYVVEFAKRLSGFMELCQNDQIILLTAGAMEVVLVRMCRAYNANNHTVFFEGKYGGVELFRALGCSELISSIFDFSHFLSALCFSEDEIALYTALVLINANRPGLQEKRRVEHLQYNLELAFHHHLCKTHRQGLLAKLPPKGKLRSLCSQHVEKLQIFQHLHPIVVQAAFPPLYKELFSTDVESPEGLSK
#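 Luminescence from a UAS-regulated Photinus luciferase reporter in stably transfected Drosophila Schneider cells is measured; decreased signal marks ROR gamma inhibition. Fusion expression is induced by 700 uM copper sulfate for 20 hr.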
# * marks the source's active call; other numbers are inactive results; u = inconclusive; x = not tested or not shown; [ ] = remark or other dose. Compounds with a hit are over-represented: about 8.3% of the library has one in this group of screens. Unless noted, calls come from the whole dose curve; as a rule, active = well fitted curve in the direction sought with a large enough effect; inconclusive = small, poorly fitted or top-dose-only effect, or another doubt; inactive = no such curve, though single readings can be large; an effect the other way counts as inactive or inconclusive.
SMILES,BCR signal inh,MCF10A rerep,SW480 rerep,Giardia killer,VP16 counter,RORgamma inh
COc1cc(OC)c(NC(=S)Nc2cccc(C(C)=O)c2)cc1Cl,-16%,6%,-3%,2,0%,u
N#Cc1c(SCC(=O)Nc2nc3ccc(Br)cc3s2)sc2c(O)cc(=O)[nH]c12,7%,15%,12µM*,-9,3%,-2%
COc1ccc(CS(=O)(=O)/C(Cl)=C(/Cl)C(=O)Nc2ccc(OC)nc2)cc1,u,0.41µM*,0.82µM*,4,3.2µM*,5µM*
Cc1cc(-c2nnc(SCC(=O)N3C(C)CCCC3C)o2)no1 (centres undefined),0%,u,6.5µM*,12,-12%,4%
COc1ccc(NC(=O)C2CCCN(S(=O)(=O)c3cccc4nonc34)C2)cc1 (centres undefined),u,15µM*,u,1,7%,6%
CC(OC(=O)c1ccc(Cl)c(S(=O)(=O)N2CCc3ccccc32)c1)C(=O)Nc1ncc(Cl)cc1Cl (centres undefined),4%,u,1%,-2,-8%,-5%
S=C1NCCc2ccc(Cl)cc2C1c1ccccc1Cl (centres undefined),6%,3%,0%,-1,3.5µM*,5µM*
Cc1ccc(/C=N/NC(=O)c2cc(C3CC3)nc3ccccc23)o1,u,5.8µM*,21µM*,-2,u,u
COc1ccc(C(=O)c2cc([N+](=O)[O-])ccc2N2CCCC2)cc1,u,1.5µM*,18µM*,-16,-3%,2%
CCCn1c(C(CO)Nc2nc(C)cs2)nc2ccccc21 (centres undefined),0%,-9%,-7%,11,3%,-6%
CN1CCN(CCNC(=O)Cn2c(=O)c3cccn3c3ccc(F)cc32)CC1,0%,1%,-1%,13,-6%,-8%
O=C(Nc1cccc(-c2nc3ccccc3s2)c1)c1ccc2c(c1)OCO2,-2%,u,u,9,8%,16%
CC(c1ccco1)N(C(=O)c1ccccc1NS(=O)(=O)c1ccc(Cl)c([N+](=O)[O-])c1)c1ccccn1 (centres undefined),u,23µM*,3%,-13,-4%,-3%
O=C(Nc1nnc(SCc2cccc(F)c2)s1)c1ccco1,u,0.29µM*,-76%,4,-14%,17%
CCNC(=O)COC(=O)c1cc(C)n(-c2ccccc2)c1C,u,13%,u,14,-7%,-7%
O=C(NC1CCCCC1)C1Cc2ccccc2CN1S(=O)(=O)c1ccc(F)cc1 (centres undefined),u,u,u,-9,-3%,u
CCOc1cc(CNc2ccc(N3CCCCC3)cc2)cc(Br)c1OCC(=O)NC(C)(C)C,u,u,11%,8,-27%,-33%
CC1C(=O)C(C)C(c2ccc3c(c2)OCO3)NC1c1ccc2c(c1)OCO2 (centres undefined),13%,22%,-3%,-4,1%,-19%
Cc1cccc2sc(NNC(=O)c3cc(=O)c4ccccc4o3)nc12,u,0%,-5%,-13,u,4µM*
CCCCn1c(N)c(N(CC(C)C)C(=O)c2oc3ccc(Br)cc3c2C)c(=O)[nH]c1=O,3%,-5%,-35%,8,x,x
Cn1c(=O)cc(OCCCC(=O)N2CCCCC2)c2ccccc21,-14%,u,-33%,-8,3%,-16%
C=C(C)c1cccc(C(C)(C)NC(=O)Nc2ccc(OC)nc2)c1,u,6%,23%,33,-14%,25%
Cc1ccc(C)c(Nc2nc(NCc3ccco3)nc3nccnc23)c1,x,x,x,-21,x,x
